Compounds without any hit were thinned out: in the full panel of roughly 83,000, 20% have a hit.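 96-well plates, one dose, 48 hours. Percent growth reported; active if below 10.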 Values without a mark were called inactive. Activity calls are given as the source filed them.

Among the test systems are DU-145 prostate; K-562 leukemia; MALME-3M melanoma; MDA-MB-231 breast; RXF 393 renal; SF-268 CNS; SF-295 CNS; SF-539 CNS; UACC-257 melanoma; M14 melanoma; HCT-15 colon; HT29 colon; SNB-75 CNS; SNB-19 CNS; U251 CNS; PC-3 prostate; SK-MEL-5 melanoma; UACC-62 melanoma; LOX IMVI melanoma; SK-MEL-28 melanoma.
Holding throughout (assay): NCI-60 one-dose screen, 48 h (100 = growth as untreated, 0 = no growth, -100 = all killed)
Conditions in all cases: 10 µM unless noted

Consider `CCOC(=O)c1c(C)nc2c(c1N)CC(=O)N2Cc1ccc(OC)cc1`, for which the growth is 47.4% with DU-145 prostate; 99.8% in the assay on K-562 leukemia; 33.6% in the assay with MALME-3M melanoma; 19.6% in the assay on MDA-MB-231 breast; 37.7% in the assay on RXF 393 renal; 4.12% (active) in the assay with SF-268 CNS. The growth was 28.5% in the assay on SF-295 CNS; 26.4% in the assay with SF-539 CNS; 49.4% in the assay on UACC-257 melanoma; 86.8% with M14 melanoma; 55.6% in the assay on HCT-15 colon; 38.4% in the assay with HT29 colon. Further, the growth was -5.39% (active) in the assay with SNB-75 CNS; 4.6% (active) in the assay with SNB-19 CNS; 4.05% (active) in the assay with U251 CNS; 43% with PC-3 prostate; 53.7% in the assay with SK-MEL-5 melanoma; 25.7% in the assay with UACC-62 melanoma. The growth with LOX IMVI melanoma is 75.9%; in the assay on SK-MEL-28 melanoma it was 55%.

For the molecule `C=C(c1ccc(OC)c(/C=C/C(=O)c2ccc3c(c2)OCO3)c1)c1cc(OC)c(OC)c(OC)c1`, the growth was 9.67% (active) in the assay on DU-145 prostate; 6.89% (active) in the assay on K-562 leukemia; 67.2% in the assay with MALME-3M melanoma; 29% with MDA-MB-231 breast; 3.52% (active) in the assay on RXF 393 renal; 19.3% in the assay on SF-268 CNS. The growth with SF-295 CNS was 10.7%; in the assay with SF-539 CNS, -21.8% (active); with UACC-257 melanoma it was 58.7%; with M14 melanoma, 11.3%; in the assay on HCT-15 colon it was -8.44% (active); in the assay on HT29 colon it was 10.2%. The growth is 5.07% (active) in the assay with SNB-75 CNS; 30.9% with SNB-19 CNS; 11% with U251 CNS; 26.5% in the assay on PC-3 prostate; 0.661% (active) in the assay on SK-MEL-5 melanoma; 2.65% (active) in the assay on UACC-62 melanoma. Moreover, the growth in the assay on LOX IMVI melanoma was -51.1% (active); in the assay on SK-MEL-28 melanoma it was 11.5%.

Regarding `O=C(CSc1nc(-c2ccccc2)cc(=O)[nH]1)Nc1nc(-c2ccccc2)cs1`, the growth is 97.8% in the assay with DU-145 prostate; 87.7% in the assay with K-562 leukemia; 110% in the assay on MALME-3M melanoma; 116% in the assay on MDA-MB-231 breast; 87.4% in the assay on RXF 393 renal; 93.8% in the assay with SF-268 CNS. Besides, the growth with SF-295 CNS is 76.4%; in the assay with SF-539 CNS it was 113%; with UACC-257 melanoma, 94.6%; with M14 melanoma, 117%; in the assay with HCT-15 colon it was 89.7%; in the assay on HT29 colon, 99.1%. Moreover, the growth in the assay with SNB-75 CNS is 85.9%; in the assay with SNB-19 CNS, 105%; with U251 CNS, 99.9%; in the assay with PC-3 prostate it was 78.8%; in the assay on SK-MEL-5 melanoma, 85.7%; with UACC-62 melanoma, 69.1%. Also, the results for the growth in the assay on LOX IMVI melanoma and in the assay on SK-MEL-28 melanoma were 96.6% and 111%, respectively.

Turning to `Cc1[nH]c(C2CC(c3ccc(C(F)(F)F)c(F)c3)=NN2c2ccccc2)c(C)c1C(=O)NCC(F)(F)F` (stereo not given), the growth in the assay with DU-145 prostate was 94.7%; with K-562 leukemia, 76%; in the assay with MALME-3M melanoma, 79.7%; in the assay with MDA-MB-231 breast, 88.8%; in the assay on RXF 393 renal, 80.8%; in the assay on SF-268 CNS, 84.7%. For the same molecule, the growth is 87.1% in the assay on SF-295 CNS; 94.4% in the assay with SF-539 CNS; 97.6% in the assay with UACC-257 melanoma; 94.8% in the assay with M14 melanoma; 76.2% with HCT-15 colon; 84.6% in the assay on HT29 colon. Also, the growth in the assay with SNB-75 CNS is 82.5%; with SNB-19 CNS it was 85.6%; in the assay on U251 CNS it was 91%; in the assay on PC-3 prostate, 74.6%; with SK-MEL-5 melanoma, 95.7%; in the assay with UACC-62 melanoma it was 75.5%. The growth with LOX IMVI melanoma was 88.6%; in the assay on SK-MEL-28 melanoma, 96.9%.

Take `COc1ccc(NC(=O)Nc2ccc(OCCCCCC(=O)NO)cc2)cc1`: the growth was 106% in the assay on DU-145 prostate; 88.3% in the assay with K-562 leukemia; 97.5% in the assay on MALME-3M melanoma; 105% in the assay with MDA-MB-231 breast; 98.3% with RXF 393 renal; 101% in the assay on SF-268 CNS. Besides, the growth in the assay on SF-295 CNS was 109%; in the assay with SF-539 CNS, 103%; in the assay on UACC-257 melanoma it was 73.4%; with M14 melanoma, 95.3%; in the assay with HCT-15 colon, 117%; in the assay on HT29 colon it was 88.8%. Further, the growth in the assay on SNB-75 CNS was 93.2%; with SNB-19 CNS, 102%; in the assay with U251 CNS, 101%; in the assay with PC-3 prostate it was 97.8%; in the assay with SK-MEL-5 melanoma it was 104%; with UACC-62 melanoma, 89.4%. Besides, the growth with LOX IMVI melanoma was 96.4%; in the assay with SK-MEL-28 melanoma, 103%.

Take `O=C1c2ccccc2C(=O)c2c1cc1c(c2[N+](=O)[O-])OCO1`: the growth with DU-145 prostate was 17.8%; in the assay with K-562 leukemia, 10.5%; in the assay with MALME-3M melanoma, 85%; in the assay on MDA-MB-231 breast, 11.3%; in the assay with RXF 393 renal, -63.5% (active); in the assay with SF-268 CNS, 5.31% (active). Besides, the growth in the assay with SF-295 CNS was 10.6%; in the assay on SF-539 CNS, 21.3%; in the assay on UACC-257 melanoma, 82.3%; in the assay with M14 melanoma, 73.5%; with HCT-15 colon, 13.7%; in the assay with HT29 colon it was 32.5%. Also, the growth is -13.4% (active) in the assay with SNB-75 CNS; 21.7% with SNB-19 CNS; -13.3% (active) in the assay with U251 CNS; -3.71% (active) with PC-3 prostate; 80% in the assay on SK-MEL-5 melanoma; 15.2% in the assay with UACC-62 melanoma. Besides, the growth in the assay with LOX IMVI melanoma is 2.79% (active); in the assay on SK-MEL-28 melanoma, 103%.

With `O=C(Nc1cc(Cl)ccc1O)c1cccc(Nc2ccnc(C(F)(F)F)c2)c1`, the growth is 54.9% in the assay with DU-145 prostate; 7.05% (active) in the assay on K-562 leukemia; 53.1% with MALME-3M melanoma; 34.1% in the assay on MDA-MB-231 breast; 65.8% in the assay with RXF 393 renal; 55.2% with SF-268 CNS. The growth is 2.92% (active) with SF-295 CNS; 48.1% in the assay on SF-539 CNS; 32.3% in the assay with UACC-257 melanoma; 38.5% with M14 melanoma; 42.9% in the assay with HCT-15 colon; 87.4% in the assay on HT29 colon. Also, the growth in the assay on SNB-75 CNS was 61.4%; in the assay with SNB-19 CNS it was 44%; in the assay with U251 CNS, 43.2%; in the assay with PC-3 prostate, 28.2%; with SK-MEL-5 melanoma it was 4.5% (active); in the assay with UACC-62 melanoma it was 15.5%. Besides, the growth in the assay with LOX IMVI melanoma was 38.5%; with SK-MEL-28 melanoma, 88.1%.

The record behind these values is PubChem BioAssay (NCI).
